14-3-3 Bad PPI: inhibitors of 14-3-3 zeta/Bad binding, primary screen, biochemical, TR-FRET, bovine 14-3-3 zeta. inhibition, % at 21.7 µM. TR-FRET 14-3-3zeta/Dy647-pBad peptide displacement, 1 h. 0.71% of 220,000 active. 14-3-3 protein zeta/delta (Bos taurus), P63103;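 active means inhibition above about 70%, limit read from the data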;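 further: 0% = full 14-3-3 plus peptide FRET controls and 100% = background without 14-3-3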
Target sequence (P63103 whole entry, looked up): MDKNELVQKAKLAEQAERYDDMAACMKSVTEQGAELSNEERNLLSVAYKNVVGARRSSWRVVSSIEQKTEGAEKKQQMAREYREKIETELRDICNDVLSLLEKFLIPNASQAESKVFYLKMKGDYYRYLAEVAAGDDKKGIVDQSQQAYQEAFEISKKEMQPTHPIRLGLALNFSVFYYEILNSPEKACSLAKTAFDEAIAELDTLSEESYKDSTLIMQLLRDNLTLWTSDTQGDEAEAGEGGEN
Mcl1-Bid inh: Mcl-1/Bid binding inhibitors, primary screen, biochemical, TR-FRET, 1536-well; Induced myeloid leukemia cell differentiation protein Mcl-1 (Homo sapiens), Q07820; TR-FRET Mcl-1/Bid-Dy647 peptide binding; inhibition, % at 21.7 µM; 0.97% of 220,000 active; AID 1021, 2008;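 active means compounds that cut the binding signal by more than half at the single screening dose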;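 further: His-tagged Mcl-1 with europium anti-His antibody binding Bid BH3 peptide; 0% = Mcl-1 plus peptide wells and 100% = peptide-only wells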
Target sequence (Q07820 whole entry, looked up): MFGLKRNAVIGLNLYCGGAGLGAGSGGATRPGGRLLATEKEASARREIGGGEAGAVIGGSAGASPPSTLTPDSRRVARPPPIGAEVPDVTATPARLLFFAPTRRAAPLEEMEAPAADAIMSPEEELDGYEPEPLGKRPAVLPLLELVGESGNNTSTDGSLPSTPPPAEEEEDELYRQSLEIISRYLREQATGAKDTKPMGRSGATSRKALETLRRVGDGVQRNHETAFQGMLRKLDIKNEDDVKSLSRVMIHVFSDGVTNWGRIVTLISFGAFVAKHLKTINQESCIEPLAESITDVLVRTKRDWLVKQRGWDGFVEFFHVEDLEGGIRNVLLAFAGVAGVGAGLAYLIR
Mcl-1 Bim block: inhibitors of Bim peptide binding to Mcl-1, primary screen, biochemical, bead-based flow cytometry, multiplex; Induced myeloid leukemia cell differentiation protein Mcl-1 (Homo sapiens), Q07820; Bim peptide-Mcl-1 binding; inhibition, % at 10 µM; 0.1% of 190,000 active; AID 1009, 2008; in the data active means inhibition above about 40%;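 further: 0% = no compound tracer wells and 100% = peptide blocker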
Mcl1 Noxa PPI: Mcl-1/Noxa binding inhibitors, primary screen, biochemical, TR-FRET, 1536-well | inhibition, % at 21.7 µM | 1.5% of 220,000 active | TR-FRET Mcl-1/Noxa peptide binding, 2 h | Induced myeloid leukemia cell differentiation protein Mcl-1 (Homo sapiens), Q07820 | AID 1022, 2008;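 active means compounds that cut the protein-peptide binding signal by more than 50% relative to plate controls in a single-dose test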;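 further: His-tagged Mcl-1 with rhodamine Noxa BH3 peptide and terbium anti-His antibody; 0% = Mcl-1 plus Noxa peptide wells and 100% = peptide-only wells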
MCL1 BIM primary: inhibitors of MCL1 binding to BIM-BH3, primary screen, biochemical, fluorescence polarization | GST-MCL1 / FITC-Bim-BH3 fluorescence polarization | inhibition, % at 10.9 µM | 0.68% of 320,000 active | AID 2057, 2009;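 active means inhibition above the mean inhibition of all tested compounds plus 3 SD, set per campaign, cut at about 40% in these data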;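 further: 0% = DMSO wells and 100% = unlabeled Bim-BH3 peptide control; higher means more loss of mP so more displacement of Bim peptide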
* = called active by the depositor; [ ] = another dose, or the depositor's remark. Only some compounds are listed: those with a hit (about 2.5% of all), similar ones and a draw of the others.

What do the screens show for `C=C(C)C(=O)Nc1ccc2c(c1)OCCOCCOCCO2`?
14-3-3 Bad PPI: 43.8; Mcl1-Bid inh: -33.9; Mcl1 Noxa PPI: 52.5*; MCL1 BIM primary: -3.2

How did N#CCCn1cc(/C=C/C(=O)O)c(-c2ccc(F)cc2)n1 do in these assays?
14-3-3 Bad PPI: -12.5; Mcl1-Bid inh: -14.2; Mcl-1 Bim block: 2.0; Mcl1 Noxa PPI: -1.5; MCL1 BIM primary: 0.8

How did Cc1cccc(NC2=Nc3ccccc3N3C2=Nc2c(c(C)nn2-c2ccccc2)C3c2ccc(O)c(O)c2)c1 (stereo not given) do in these assays?
14-3-3 Bad PPI: 18.1; Mcl1-Bid inh: -29.1; Mcl-1 Bim block: 4.0; Mcl1 Noxa PPI: 63.1*; MCL1 BIM primary: 41.7*

How did O=S(=O)(c1ccccc1F)N1CCN(Cc2nc3ccccc3[nH]2)CC1 do in these assays?
14-3-3 Bad PPI: 81.7*; Mcl1-Bid inh: 79.2*; Mcl-1 Bim block: -2.0; Mcl1 Noxa PPI: 20.0; MCL1 BIM primary: -8.8

Results for O=C(NNS(=O)(=O)c1ccccc1[N+](=O)[O-])c1ccncc1 ?
14-3-3 Bad PPI: -7.0; Mcl1-Bid inh: -8.7; Mcl-1 Bim block: -3.0; Mcl1 Noxa PPI: 6.4; MCL1 BIM primary: -4.4

How did Cc1ccc(NC(=O)CCC(=O)N/N=C/c2cccs2)cc1C do in these assays?
14-3-3 Bad PPI: -2.8; Mcl1-Bid inh: 3.1; Mcl-1 Bim block: -7.0; Mcl1 Noxa PPI: -3.7; MCL1 BIM primary: 0.6

How did O=C(NCc1nc2ncc(Br)cc2[nH]1)c1ccccc1 do in these assays?
14-3-3 Bad PPI: -6.3; Mcl1-Bid inh: 73.4*; Mcl-1 Bim block: -1.0; Mcl1 Noxa PPI: 5.9; MCL1 BIM primary: 13.3

Results for CC(/C=C1\SC(=Nc2cccnc2)NC1=O)=C\c1ccccc1 ?
14-3-3 Bad PPI: 19.4; Mcl1-Bid inh: 7.7; Mcl1 Noxa PPI: 18.9; MCL1 BIM primary: -15.0

How did CCN(CC)c1ccc(C(=O)NNC(=O)CCl)cc1 do in these assays?
14-3-3 Bad PPI: -9.7; Mcl1-Bid inh: 11.1; Mcl-1 Bim block: 1.0; Mcl1 Noxa PPI: 31.7; MCL1 BIM primary: 0.2

Results for O=S(=O)(Nc1ccc2nc(-c3ccc(Br)o3)[nH]c2c1)c1ccccc1 ?
14-3-3 Bad PPI: -7.1; Mcl1-Bid inh: -29.8; Mcl-1 Bim block: -1.0; Mcl1 Noxa PPI: 52.1*

How did CC1(C)Cc2ccccc2/C(=C/C(=O)N2CCCCCC2)N1 do in these assays?
14-3-3 Bad PPI: 73.9*; Mcl1-Bid inh: -53.8; Mcl-1 Bim block: 2.0; Mcl1 Noxa PPI: 16.8; MCL1 BIM primary: 10.1

How did CC(=O)C1=C(C)OC(N)=C(C#N)C1c1ccncc1 (stereo not given) do in these assays?
14-3-3 Bad PPI: 8.2; Mcl1-Bid inh: -47.1; Mcl-1 Bim block: 0.0; Mcl1 Noxa PPI: -3.7; MCL1 BIM primary: 41.5*

How did Clc1ccc(C2=NNC(=NCc3ccc4c(c3)OCO4)SC2)cc1 do in these assays?
14-3-3 Bad PPI: 20.8; Mcl1-Bid inh: 9.7; Mcl-1 Bim block: -4.0; Mcl1 Noxa PPI: 61.6*; MCL1 BIM primary: -0.1

What do the screens show for `Nc1ccc2c(c1Cl)C(=O)c1ccc(N)c(Cl)c1C2=O`?
14-3-3 Bad PPI: 59.5; Mcl1-Bid inh: 46.2; Mcl1 Noxa PPI: 86.5*

What do the screens show for `COc1cc(/C=C(\C#N)c2nc3ccccc3[nH]2)cc(OC)c1O`?
14-3-3 Bad PPI: -2.3; Mcl1-Bid inh: -22.5; Mcl-1 Bim block: 5.0; Mcl1 Noxa PPI: 72.4*; MCL1 BIM primary: -95.0

What do the screens show for `CCS(=O)(=O)c1nc(S(=O)(=O)c2ccc(C)cc2)c(NCCN2CCOCC2)s1`?
MCL1 BIM primary: 1.8

Results for CCOc1ccc(NS(=O)(=O)c2ccc(C(=O)N(C)CC(=O)Nc3ccc(C)cc3)cc2)cc1 ?
MCL1 BIM primary: 6.5

How did Cc1nc2sc(C#N)c(N)c2c2c1CCCC2 do in these assays?
Mcl-1 Bim block: 4.0; MCL1 BIM primary: -12.3

Results for CC(C)CC(c1nnnn1C(C)C)N1CCN(C(=O)c2ccco2)CC1 (stereo not given) ?
MCL1 BIM primary: 5.9

How did CC(C)=CCc1c(O)ccc2c1OC(c1ccc(O)c(O)c1)CC2=O (stereo not given) do in these assays?
14-3-3 Bad PPI: 2.7; Mcl1-Bid inh: -6.5; Mcl-1 Bim block: -1.0; Mcl1 Noxa PPI: 32.8; MCL1 BIM primary: 16.4

What do the screens show for `C#CCN(CC=C)C(=O)c1cccc(OC2CCN(S(C)(=O)=O)CC2)c1`?
MCL1 BIM primary: 0.0

What do the screens show for `CC(C)(C)c1cc(C(=O)C[n+]2ccc(C(=O)NCCCO)cc2)cc(C(C)(C)C)c1O`?
14-3-3 Bad PPI: -2.7; Mcl1-Bid inh: -88.1; Mcl1 Noxa PPI: 8.1; MCL1 BIM primary: 0.8

Results for O=C(c1cnccn1)N1CCN(c2ccccc2F)CC1 ?
14-3-3 Bad PPI: 20.0; Mcl1-Bid inh: -28.2; Mcl-1 Bim block: 57.0*; Mcl1 Noxa PPI: -8.6; MCL1 BIM primary: 1.6

Results for COc1cc(N=Nc2cccc(S(N)(=O)=O)c2)c2ccccc2c1N ?
14-3-3 Bad PPI: -2.9; Mcl1-Bid inh: 3.9; Mcl1 Noxa PPI: 66.9*; MCL1 BIM primary: -57.8

What do the screens show for `Cc1ccc(C)c(N(CC(=O)NC2CCCC2)C(=O)c2cc3cc4cc(C)ccc4nc3s2)c1`?
14-3-3 Bad PPI: -1.5; Mcl1-Bid inh: -15.4; Mcl-1 Bim block: 0.0; Mcl1 Noxa PPI: 19.1; MCL1 BIM primary: -1.8

How did Cc1ccc(OCc2nnc(SCCN3CCOCC3)n2C)cc1 do in these assays?
14-3-3 Bad PPI: 17.4; Mcl1-Bid inh: -3.5; Mcl-1 Bim block: -7.0; Mcl1 Noxa PPI: 0.7; MCL1 BIM primary: -8.0

How did Cc1noc(C)c1S(=O)(=O)Nc1ccc(C(=O)NC2CCCCC2C)cc1 (stereo not given) do in these assays?
14-3-3 Bad PPI: 85.1*; Mcl1-Bid inh: -17.6; Mcl-1 Bim block: 0.0; Mcl1 Noxa PPI: -2.7; MCL1 BIM primary: 2.0

Results for Nc1c(C(=O)O)ccc2c1C(=O)c1ccccc1C2=O ?
14-3-3 Bad PPI: -1.5; Mcl1-Bid inh: -32.8; Mcl-1 Bim block: 2.0; Mcl1 Noxa PPI: 26.1; MCL1 BIM primary: 13.0

What do the screens show for `Cc1ccc(NC(=O)c2cc(N3C(=O)C=CC3=O)ccc2N2CCOCC2)cc1`?
14-3-3 Bad PPI: -2.4; Mcl1-Bid inh: -24.3; Mcl-1 Bim block: 0.0; Mcl1 Noxa PPI: 54.6*

How did Cc1cc(C)nc(NS(=O)(=O)c2ccc(N)cc2)n1 do in these assays?
14-3-3 Bad PPI: 3.8; Mcl1-Bid inh: -7.7; Mcl-1 Bim block: -3.0; Mcl1 Noxa PPI: -10.5; MCL1 BIM primary: 8.4

What do the screens show for `O=c1n(S(=O)(=O)c2cccc3cccnc23)c2ccccc2n1S(=O)(=O)c1cccc2cccnc12`?
14-3-3 Bad PPI: 7.8; Mcl1-Bid inh: 91.4*; Mcl-1 Bim block: -6.0; Mcl1 Noxa PPI: 9.7; MCL1 BIM primary: -1.1

How did Cc1cc(C)n(-c2nc3ccccc3c(=O)n2OCc2ccc(F)cc2)n1 do in these assays?
14-3-3 Bad PPI: 70.2*[fluorescence artefact?]; Mcl1-Bid inh: 12.8; Mcl-1 Bim block: 1.0; Mcl1 Noxa PPI: 15.6; MCL1 BIM primary: -4.7

What do the screens show for `O=C1CSC(c2cccnc2)N1c1ccc(Cl)cc1` (stereo not given)?
14-3-3 Bad PPI: -15.3; Mcl1-Bid inh: 79.4*; Mcl-1 Bim block: 0.0; Mcl1 Noxa PPI: 0.5; MCL1 BIM primary: 1.3

Source: PubChem (several laboratories)
